TrxR1 inh = rat TrxR1 inhibition. O89049. recombinant rTrxR1, NADPH fluorescence consumption, selenite substrate. Potency, µM (doses to about 114 µM), for inactives: at the top dose activity change, negative = inhibition, usual class: inhibitors. 390,000 tested, 1% active; note: potency is the fitted concentration of half-maximal effect; nearly all actives have a fitted effect of over 65% in size
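Rat TrxR1 (90 nM in the dispensed reagent) was pre-reduced with 400 uM NADPH for 5 min at room temperature, then incubated with compound for 15 min. After 400 uM selenite was added, NADPH fluorescence (Ex 340/Em 450 nm) was followed for 8 min.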
TrxR1 substrate = rat thioredoxin reductase 1 substrate activity | O89049 | purified TrxR1 substrate turnover, NADPH consumption readout | Potency, µM (top dose mostly 114 µM), for inactives: top-dose activity change, negative = substrate turnover | 390,000 tested, 0.01% active | AID 588456; note: potency is the fitted concentration of half-maximal effect; nearly all actives have a fitted effect of over 50% in size
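Rat TrxR1, dispensed at 90 nM, was prereduced with 400 uM NADPH (final) for 5 min at ~22 deg C, then incubated with compound 15 min before 400 uM selenite. A first-read NADPH fluorescence drop versus no-compound background flagged substrates.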
Eya2 phos inh = inhibitors of human Eya2 phosphatase activity. O00167. Potency, µM (highest dose often 76.9 µM), inactives show at the highest dose activity, negative = inhibition, most hits filed as inhibitors. 330,000 tested, 0.006% active. recombinant Eya2, OMFP fluorescence dephosphorylation (OMFP is methylfluorescein phosphate); note: potency is the fitted concentration of half-maximal effect
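Eya2 protein (added as 0.2 uM solution) was preincubated with compound for 10 min at ambient temperature in 50 mM HEPES pH 7.5, 50 mM NaCl, 5 uM MgCl2, 0.05% BSA, 1 mM DTT. OMFP (added at 50 uM) then reacted 10 min; fluorescence read at 485/525 nm.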
Six1-Eya2 inh = Six1/Eya2 interaction inhibition. Q15475+O00167. AlphaScreen GST-Six1/His-Eya2 binding, biochemical; hits give low values. activity change, % (concentration not given with the values). 360,000 tested, 0.56% active; in the data active = activity change below about -65%; inconclusive = mostly about -30% to -63%
Target sequence (O00167 whole entry, looked up): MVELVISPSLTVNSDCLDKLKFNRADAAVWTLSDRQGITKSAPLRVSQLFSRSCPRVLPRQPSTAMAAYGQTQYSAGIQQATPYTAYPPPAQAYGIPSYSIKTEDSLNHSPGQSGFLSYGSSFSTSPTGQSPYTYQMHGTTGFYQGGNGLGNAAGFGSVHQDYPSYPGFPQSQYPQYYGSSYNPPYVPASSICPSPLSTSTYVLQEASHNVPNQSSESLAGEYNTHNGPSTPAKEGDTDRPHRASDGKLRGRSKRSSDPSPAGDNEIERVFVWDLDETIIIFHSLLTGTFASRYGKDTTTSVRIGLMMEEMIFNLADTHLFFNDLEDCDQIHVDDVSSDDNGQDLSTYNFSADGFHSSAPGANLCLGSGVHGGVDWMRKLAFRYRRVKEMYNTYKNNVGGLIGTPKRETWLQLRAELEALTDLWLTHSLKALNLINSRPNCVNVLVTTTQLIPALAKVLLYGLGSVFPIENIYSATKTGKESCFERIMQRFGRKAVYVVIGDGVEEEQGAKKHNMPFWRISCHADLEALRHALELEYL
Target sequence (Q15475 whole entry, looked up): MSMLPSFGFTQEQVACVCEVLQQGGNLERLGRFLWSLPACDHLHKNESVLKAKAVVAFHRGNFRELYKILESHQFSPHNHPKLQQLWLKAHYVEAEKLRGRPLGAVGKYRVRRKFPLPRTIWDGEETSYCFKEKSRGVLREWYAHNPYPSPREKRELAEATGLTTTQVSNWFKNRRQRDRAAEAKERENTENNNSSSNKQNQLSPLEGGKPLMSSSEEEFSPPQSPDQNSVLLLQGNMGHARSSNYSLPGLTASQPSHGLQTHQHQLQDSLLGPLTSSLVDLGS
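AlphaScreen luminescence read after one hour at 37 °C in darkness. Pin-transferred compounds met GST-Six1 and His-Eya2 protein (5X stock 250 nM/500 nM) plus glutathione donor and Ni-chelate acceptor beads (5X, 50 ug/mL).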
CtBP-E1A inh = CtBP/E1A binding inhibition; AlphaScreen GST-E1A/His-CtBP binding, 1536-well; hits give low values; activity change, % (concentration not given with the values); 340,000 tested, 0.49% active; AID 651724; in the data active = activity change below about -65%; inconclusive = mostly about -30% to -63%
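In 5 uL wells, 23 nL compound meets equimolar GST-E1A and His-CtBP (5X stock 125 nM each) for 2 h, 37 °C. Beads (5X, 50 ug/mL) then 1 h, 37 °C, dark.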
GALK inhibitor = galactokinase (human) inhibition. AID 1868. Potency, µM (titrated, usually from 57.5 µM), without a hit: top-dose activity change, negative = inhibition, most hits filed as inhibitors. 270,000 tested, 0.007% active. Purified GALK, Kinase-Glo residual ATP luminescence. P51570; note: potency is the fitted concentration of half-maximal effect
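Compounds were pin-transferred into ATP buffer (35 uM final), then GALK plus galactose (5 nM, 100 uM final) was added. After 1 h at room temperature, Kinase-Glo Plus was added and luminescence read after 10 min.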
The depositor's hits bear a star; u = inconclusive; x = no result shown; [ ] = dose if it differs, or a comment. Shown are actives, neighbours in structure and some others; about 1.5% of the full set was active somewhere. Unless noted, calls come from the whole dose curve; as a rule, active = well fitted curve in the direction sought with a large enough effect; inconclusive = small, poorly fitted or top-dose-only effect, or another doubt; inactive = no such curve, though single readings can be large; an effect the other way counts as inactive or inconclusive. % is set by controls: 0 for no effect and ±100 for the full control effect.

SMILES	TrxR1 inh	TrxR1 substrate	Eya2 phos inh	Six1-Eya2 inh	CtBP-E1A inh	GALK inhibitor
O=C(c1ccccc1)n1c(=O)c(F)cn(COCCBr)c1=O	45µM*	9%	-22%	4	x	7%
CC1(C)Cc2nc3oc4c(=S)nc[nH]c4c3cc2CO1	11µM*	-8%	-8%	-1	11	3%
COc1ccc(-n2nc(C(=O)Nc3cc(C)ccn3)c3c4ccccc4n(C)c3c2=O)cc1Cl	19%	3%	x	x	x	x
COc1ccc(C(=O)/C=C/C(=O)N(CC(=O)NC2CCCCC2)CC2CCCO2)c(O)c1 (stereo not given)	1.3µM*	-14%	-4%	0	5	-1%
NS(=O)(=O)c1ccc(NC(=S)Nc2cc(Cl)c(Cl)cc2Cl)cc1	35µM*	-3%	1%	1	3	0%
NC(=S)NN=C1CSSC1	x	x	x	-94*	-89*	x
CCN(CC)S(=O)(=O)c1cccc(C(=O)N/N=C(\C)c2ccc(O)cc2O)c1	20%[57.1 µM]	-2%[57.1 µM]	0%	-67*	u	2%
NC(=O)CN1CCCN(S(=O)(=O)c2ccc(Br)cc2)CC1	20µM*	16%	-2%	4	-4	1%
O=C1NC(=S)NC1=Cc1ccco1	7.9µM*	-10%	x	-24	-16	x
Cc1ccc(/C=C/C(=O)N2CCc3ccccc32)o1	3.2µM*	-5%	-3%	-25	3	1%
Cc1ccc(C(=O)N2CCN(c3ccc(NC(=O)c4ccc(Br)o4)cc3)CC2)cc1	-10%	2%	9%	-22	-24	-1%
O=C1CC(Sc2nnc(-c3ccccc3O)o2)C(=O)N1c1ccccc1 (stereo not given)	u	7%	2%	-1	-10	-1%
O=C(CCN1CCc2ccccc2C1)c1ccc2c(c1)OCCO2	0.56µM*	0%	2%	2	-10	2%
CC(C)c1ccc(OC(=O)c2cc(-c3ccccc3)on2)cc1	10%	-2%	x	x	x	x
CCN1CCN(c2cc(N3CCN(C(=O)c4ccco4)CC3)c3c4c(onc24)-c2ccccc2C3=O)CC1	-24%	-11%	5%	u	u	9%
S=c1[nH]nc(-c2ccccn2)n1/N=C/c1c(Cl)cccc1Cl	-13%[57.1 µM]	8%[57.1 µM]	-30%	-80*	-1	-4%
CCC(C)Cn1cnc2c(Sc3c([N+](=O)[O-])ncn3C)nc(N)nc21 (stereo not given)	2.8µM*	1%	x	-6	-4	x
COc1ccc(C(C)=O)cc1COC(=O)CCNS(=O)(=O)c1ccc(C(C)=O)cc1	40µM*	-9%	-1%	2	1	7%
CC1CCc2c(sc3ncnc(SCC(=O)Nc4ccc(C(=O)O)cc4)c23)C1 (stereo not given)	4%[57.1 µM]	-1%[57.1 µM]	-8%	0	-6	-7%
CCS(=O)(=O)NCC(c1cccnc1)N1CCN(c2ccc(OC)cc2)CC1 (stereo not given)	14%	9%	-1%	1	-75*	-1%
Cc1cccnc1NCc1ccc(O)c2ncccc12	u	-12%	17%	-90*	-91*	4%
CCC(=O)NC(c1ccco1)c1cc(Cl)c2cccnc2c1O (stereo not given)	-10%[57.1 µM]	-2%[57.1 µM]	7%	-80*	-90*	-1%
Cc1ccc(C)c(N=Nc2ccc(O)c3ncccc23)c1	0%	-10%	16%	u	u	0%
Cc1ccc(-n2c(-c3ccccc3)nsc2=NC#N)cc1	10%	-5%	x	x	x	x
Cc1cc(NS(=O)(=O)c2ccc(NC(=O)COc3c(C)ccc(C)c3C)cc2)nc(C)n1	21%	5%	x	x	x	x
SMILES	TrxR1 inh	TrxR1 substrate	Eya2 phos inh	Six1-Eya2 inh	CtBP-E1A inh	GALK inhibitor
Cc1csc(NC(=O)c2cc(=O)[nH]c3ccc(S(=O)(=O)N4CCOCC4)cc23)n1	16%[11.4 µM]	6%[11.4 µM]	4%	u	-70*	3%
CCOC(=O)C1CCCN(CCC(=O)Nc2ccc(OC)cc2OC)C1 (stereo not given)	5%	2%	x	x	x	x
CC1(C)CC(=O)C(CS(=O)(=O)c2ccccc2)=C(Cl)C1	28µM*	4%	-1%	0	2	6%
O=C(CCc1ccccc1)Nc1cc(C(F)(F)F)ccc1Cl	16%	3%	-8%	19	35	1%
CCc1nn2c(=O)cc(COC(=O)c3ccc(NC(=O)CCc4ccccc4)cc3)nc2s1	16%[57.1 µM]	-2%[57.1 µM]	x	x	x	x
CC(=O)N1CCCc2cc(S(=O)(=O)N3CCC(C(=O)NCc4cccc(C)c4)CC3)ccc21	25%[57.1 µM]	1%[57.1 µM]	x	x	x	x
C[n+]1c(/C=C/c2ccc(N)cc2)sc2ccccc21	-5%	-11%	x	x	x	x
CCc1ccc(NC(=O)CCCc2nnc3n(CC(C)C)c(=O)c4sccc4n23)cc1	0%	-5%	x	x	x	x
CCOCCCNC(=O)c1ccc(Cn2c(=O)c3cccn3c3cccnc32)cc1	9%	17%	x	x	x	x
COC(=O)C1=C(C)N(Cc2ccccc2)C(=O)/C1=C\c1ccco1	50µM*	11%	-1%	-13	u	-1%
CCN(CC)C(=O)c1sc2c(c1C)c(=O)n(CCc1ccccc1)c(=O)n2Cc1ccc(C)cc1	17%[57.1 µM]	4%[57.1 µM]	x	x	x	x
COc1ccccc1CN(C)C(=O)c1ccc2c(c1)NC(=O)CS2	-1%	3%	-5%	-1	0	-4%
COc1ccc(C2C=C(c3ccccc3)Nc3nc(NC(=O)c4ccc(C)cc4)nn32)cc1 (stereo not given)	19%	5%	x	x	x	x
COc1ccc(O)c(/C=N/NC(=S)Nc2cccc(S(=O)(=O)N(C)C)c2)c1	-22%	20%	8%	-90*	-3	-2%
O=C(OCn1ncc(Cl)c(Cl)c1=O)c1cccc(C(F)(F)F)c1	16µM*	3%	-12%	-24	-14	-6%
O=C(CCS(=O)(=O)c1nc(-c2cccs2)cc(C(F)(F)F)n1)Nc1ccc(Br)cc1	-12%	5%[2.29 µM]	x	x	x	x
CCc1nnc2c3ccccc3nc(Nc3ccc(F)c(Cl)c3)n12	13%	4%	x	x	x	x
COc1ccc(Nc2cc3n(c(=O)n2)CCc2cc(OC)c(OC)cc2-3)cc1	6%[57.1 µM]	48%	0%	-79*	u	2%
COc1ccc(CCNc2ncnc3c2cnn3-c2cc(Cl)ccc2C)cc1	7%[57.1 µM]	2%[57.1 µM]	x	x	x	x
Cc1ccc(NC(=O)C(=O)NCC(c2cccnc2)N2CCN(Cc3ccccc3)CC2)cc1Cl (stereo not given)	17%	-2%	x	x	x	x
COc1cc2nc(CCNCc3ccccc3)nc(NC3CCN(C)CC3)c2cc1OC	u	-4%	x	x	x	x
CCOC(=O)COc1ccc(Br)cc1/C=C/c1[nH]c(=O)[nH]c(=O)c1[N+](=O)[O-]	u	0%	-12%	-21	u	-11%
Cc1ccccc1NC(=O)c1c(C)[nH]c(=S)c(C#N)c1-c1ccco1	u	-7%	-13%	0	-4	4%
CN1C(=O)CC(Nc2cccc3cccc(N)c23)C1=O (stereo not given)	45µM*	1%	-16%	-7	0	-2%
Cc1nc([N+](=O)[O-])c(Br)n1Cc1ccccc1	16µM*	0%	13%	-5	5	0%
